Experimental data: PubChem BioAssay AID1159580 (chemical genetic matrix, 2015)
Values joined by “and” are separate entries in the source; they are usually repeats but may differ in a detail not shown here. Equal values may be shown once. The whole screen tested about 5,500 compounds, of which about 2,000 (36%) were called active. About 18% were inconclusive and are not listed. No stated cut-off is given here; in the data, active means normalized growth mostly below about 0.91 (no sharp cut-off); inconclusive means no clear call, values can overlap the other calls; inactive means mostly above about 0.92. The list shows a part of the results.

Test: chemical genetic growth profiling, strain panel (AID 1159580);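 further: tested at 20 µM; growth read once vehicle control cultures reached saturation at 30 °C; 1 = growth at the plate median or of vehicle wells; lower values mean less growth of the strain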
Conditions: growth OD

Measured: normalized growth

COc1cccc(OC)c1OCCNCC1COc2ccccc2O1 (centres undefined)
inactive: S. cerevisiae deletion strains, locus YAL013W, strain DEP1, active compounds read low 1.02 | S. cerevisiae deletion strains, locus YAL040C, strain CLN3, active compounds read low 0.995 | S. cerevisiae deletion strains, locus YBR021W, strain FUR4, active compounds read low 0.991 | S. cerevisiae deletion strains, locus YBR229C, strain ROT2, active compounds read low 1.01 | S. cerevisiae deletion strains, locus YCL029C, strain bik1, active compounds read low 0.982 | S. cerevisiae deletion strains, locus YCL061C, strain MRC1 (second series), active compounds read low 0.999 | S. cerevisiae deletion strains, locus YDL035C, strain GPR1, active compounds read low 1.01 | S. cerevisiae deletion strains, locus YDL074C, strain BRE1, active compounds read low 1.04 | S. cerevisiae deletion strains, locus YDL101C, strain DUN1, active compounds read low 1.03 | S. cerevisiae deletion strains, locus YDL134C, strain PPH21, active compounds read low 1.01 | S. cerevisiae deletion strains, locus YDL185W, strain tfp1, active compounds read low 0.991 | S. cerevisiae deletion strains, locus YDL192W, strain arf1, active compounds read low 0.99 | S. cerevisiae deletion strains, locus YDR101C, strain arx1, active compounds read low 0.965 | S. cerevisiae deletion strains, locus YDR150W, strain NUM1, active compounds read low 1.02 | S. cerevisiae deletion strains, locus YDR162C, strain NBP2, active compounds read low 1.04 | S. cerevisiae deletion strains, locus YDR318W, strain mcm21, active compounds read low 0.966 | S. cerevisiae deletion strains, locus YDR363W, strain ESC2, active compounds read low 0.955 | S. cerevisiae deletion strains, locus YDR388W, active compounds read low 0.983 | S. cerevisiae deletion strains, locus YDR502C, strain sam2, active compounds read low 0.995 | S. cerevisiae deletion strains, locus YEL061C, strain CIN8, active compounds read low 1.01 | S. cerevisiae deletion strains, locus YER002W, strain NOP16, active compounds read low 1 | S. cerevisiae deletion strains, locus YER110C, active compounds read low 0.978 | S. cerevisiae deletion strains, locus YER155C, strain BEM2, active compounds read low 1.01 | S. cerevisiae deletion strains, locus YER167W, strain BCK2, active compounds read low 1 | S. cerevisiae deletion strains, locus YGL078C, strain dbp3, active compounds read low 0.991 | S. cerevisiae deletion strains, locus YGL086W, strain mad1, active compounds read low 0.974 | S. cerevisiae deletion strains, locus YGL248W, strain PDE1, active compounds read low 1.02 | S. cerevisiae deletion strains, locus YGR078C, strain PAC10, active compounds read low 1.03 | S. cerevisiae deletion strains, locus YGR135W, strain pre9, active compounds read low 0.975 | S. cerevisiae deletion strains, locus YGR229C, strain SMI1, active compounds read low 1.01 and 0.909 | S. cerevisiae deletion strains, locus YGR252W, strain gcn5, active compounds read low 0.907 | S. cerevisiae deletion strains, locus YHR030C, strain SLT2, active compounds read low 1.01 | S. cerevisiae deletion strains, locus YHR079C, strain IRE1 (second series), active compounds read low 0.978 | S. cerevisiae deletion strains, locus YHR094C, strain hxt1, active compounds read low 0.992 | S. cerevisiae deletion strains, locus YHR129C, strain ARP1, active compounds read low 1.01 | S. cerevisiae deletion strains, locus YHR200W, strain rpn10, active compounds read low 0.977 | S. cerevisiae deletion strains, locus YIL066C, strain RNR3, active compounds read low 1.01 | S. cerevisiae deletion strains, locus YIL073C, strain SPO22, active compounds read low 0.999 | S. cerevisiae deletion strains, locus YIL125W, strain kgd1, active compounds read low 0.97 | S. cerevisiae deletion strains, locus YIR030C, strain dcg1, active compounds read low 0.986 | S. cerevisiae deletion strains, locus YJL095W, strain BCK1, active compounds read low 0.992 | S. cerevisiae deletion strains, locus YJL134W, strain LCB3, active compounds read low 1.01 | S. cerevisiae deletion strains, locus YJL168C, strain set2, active compounds read low 0.98 | S. cerevisiae deletion strains, locus YJL187C, strain SWE1 (second series), active compounds read low 1.02 | S. cerevisiae deletion strains, locus YJR043C, strain POL32, active compounds read low 1.01 | S. cerevisiae deletion strains, locus YJR075W, strain HOC1, active compounds read low 1.01 and 0.99 | S. cerevisiae deletion strains, locus YKL009W, strain mrt4, active compounds read low 1 | S. cerevisiae deletion strains, locus YKL068W, active compounds read low 0.995 | S. cerevisiae deletion strains, locus YKL085W, strain MDH1 (second series), active compounds read low 1.03 | S. cerevisiae deletion strains, locus YKL085W, strain MDH1, active compounds read low 1.03 | S. cerevisiae deletion strains, locus YKL190W, strain CNB1, active compounds read low 1.01 | S. cerevisiae deletion strains, locus YKR001C, strain vps1, active compounds read low 0.999 | S. cerevisiae deletion strains, locus YLR039C, strain RIC1, active compounds read low 1.11 | S. cerevisiae deletion strains, locus YLR058C, strain SHM2, active compounds read low 1.02 | S. cerevisiae deletion strains, locus YLR102C, strain apc9, active compounds read low 0.983 | S. cerevisiae deletion strains, locus YLR262C, strain YPT6, active compounds read low 1.16 | S. cerevisiae deletion strains, locus YLR268W, strain sec22, active compounds read low 0.98 | S. cerevisiae deletion strains, locus YLR330W, strain CHS5, active compounds read low 1.01 | S. cerevisiae deletion strains, locus YLR342W, strain FKS1 (second series), active compounds read low 0.965 | S. cerevisiae deletion strains, locus YLR371W, strain rom2, active compounds read low 0.982 | S. cerevisiae deletion strains, locus YLR418C, strain cdc73, active compounds read low 0.983 | S. cerevisiae deletion strains, locus YML016C, strain PPZ1, active compounds read low 1.01 | S. cerevisiae deletion strains, locus YML032C, strain rad52, active compounds read low 0.96 | S. cerevisiae deletion strains, locus YML124C, strain tub3, active compounds read low 0.989 | S. cerevisiae deletion strains, locus YMR078C, strain ctf18, active compounds read low 0.985 | S. cerevisiae deletion strains, locus YMR223W, strain ubp8, active compounds read low 0.963 | S. cerevisiae deletion strains, locus YMR263W, strain SAP30, active compounds read low 1.02 and 0.998 | S. cerevisiae deletion strains, locus YMR307W, strain GAS1, active compounds read low 1.08 and 0.993 | S. cerevisiae deletion strains, locus YNL067W, strain RPL9B, active compounds read low 1.02 | S. cerevisiae deletion strains, locus YNL128W, strain TEP1, active compounds read low 1.02 and 1.01 | S. cerevisiae deletion strains, locus YNL153C, strain GIM3, active compounds read low 1.03 | S. cerevisiae deletion strains, locus YNL175C, strain NOP13, active compounds read low 1.02 | S. cerevisiae deletion strains, locus YNL197C, strain WHI3, active compounds read low 1.04 | S. cerevisiae deletion strains, locus YNL224C, strain SQS1, active compounds read low 0.999 | S. cerevisiae deletion strains, locus YNL233W, strain BNI4, active compounds read low 1.02 | S. cerevisiae deletion strains, locus YNL250W, strain rad50, active compounds read low 1.01 | S. cerevisiae deletion strains, locus YNL271C, strain bni1, active compounds read low 0.983 | S. cerevisiae deletion strains, locus YNL298W, strain CLA4, active compounds read low 0.977 | S. cerevisiae deletion strains, locus YNL307C, strain MCK1, active compounds read low 0.975 | S. cerevisiae deletion strains, locus YNL322C, strain KRE1, active compounds read low 1.02 and 0.982 | S. cerevisiae deletion strains, locus YNR052C, strain pop2, active compounds read low 0.966 | S. cerevisiae deletion strains, locus YOL006C, strain TOP1, active compounds read low 1.03 | S. cerevisiae deletion strains, locus YOL012C, strain htz1 1.66 | S. cerevisiae deletion strains, locus YOL147C, strain pex11, active compounds read low 0.991 | S. cerevisiae deletion strains, locus YOR061W, strain CKA2, active compounds read low 1.02 | S. cerevisiae deletion strains, locus YOR069W, strain VPS5, active compounds read low 1.01 | S. cerevisiae deletion strains, locus YOR083W, strain WHI5 (second series), active compounds read low 1.02 | S. cerevisiae deletion strains, locus YOR136W, strain idh2, active compounds read low 0.992 | S. cerevisiae deletion strains, locus YOR144C, strain elg1, active compounds read low 0.994 | S. cerevisiae deletion strains, locus YOR184W, strain ser1, active compounds read low 0.954 | S. cerevisiae deletion strains, locus YOR316C, strain cot1, active compounds read low 0.988 | S. cerevisiae deletion strains, locus YPL055C, strain LGE1, active compounds read low 1.07 and 0.961 | S. cerevisiae deletion strains, locus YPL241C, strain CIN2, active compounds read low 1.01 | S. cerevisiae deletion strains, locus YPR119W, strain clb2, active compounds read low 0.983 | S. cerevisiae deletion strains, locus YPR141C, strain kar3, active compounds read low 0.987 | S. cerevisiae deletion strains, locus YPR163C, strain tif3, active compounds read low 0.985 | S. cerevisiae deletion strains, locus YPR167C, strain met16, active compounds read low 0.986 | S. cerevisiae deletion strains, strain wtn01, active compounds read low 0.988 | S. cerevisiae strains, strain wild type, active compounds read low 1.01
